# Screening data as filed in PubChem BioAssay.
# Shown are actives, neighbours in structure and some others; about 11% of the full set was active somewhere.
# HttQ103 aggreg: qHTS Multiplex Assay to Identify Dual Action Probes in a Cell Model of Huntington: Aggregate Formation (GFP). PC12 HttQ103-GFP aggregates, Acumen cytometry, 40 h. Potency, µM (highest dose often 46.1 µM), for inactives: at the top dose activity change, negative = inhibition, actives largely listed as inhibitors. hit rate 1.1% among 220,000; note: potency is the fitted concentration of half-maximal effect; % is set by controls: 0 for no effect and ±100 for the full control effect; nearly all actives have a fitted effect of over 60% in size
#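 Steps: seed 1500 PC12 HTTQ103-GFP cells/well; add tebufenozide, 100 nM final; add compound titration; add ATPLite reagent; quantify GFP aggregates by laser scanning cytometry.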
# HPGD block: qHTS Assay for Inhibitors of HPGD (15-Hydroxyprostaglandin Dehydrogenase); hit rate 4.3% among 150,000; Potency, µM, without a hit: at the top dose activity change, negative = inhibition, hits mostly inhibitors; purified HPGD, NADH fluorescence kinetic, PGE2 substrate; active = well fitted inhibition curve with a large enough effect, not every such curve was filed as active; inconclusive = small, poorly fitted or top-dose-only effect, or another doubt; inactive = no such curve, though single readings can be large or run the other way; note: potency is the fitted concentration of half-maximal effect; % is set by controls: 0 for no effect and ±100 for the full control effect
#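 20 nM HPGD preincubated 15 min at room temperature with compound in 50 mM Tris-HCl pH 8, 0.01% Tween 20. Started with 1 mM NAD+ and 30 uM prostaglandin E2; NADH fluorescence (360/450 nm) read 5 times over 30-s intervals, last minus first.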
# PNC assembly inh: High Content Assay for Compounds that inhibit the Assembly of the Perinucleolar Compartment; PC3M PTB-GFP, PNC prevalence imaging, 16 h; active compounds read low; activity change (PNC), negative = inhibition, % at 10 µM; hit rate 3.1% among 140,000;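 active = readout at or below -70, meaning at least 70% loss of cells showing the perinucleolar compartment, a nuclear body marking cancer cells; inconclusive = readout between -30 and a set limit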;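 note: plate controls were DMSO wells for no effect and camptothecin positive control wells for full effect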
#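 Read-out is percentage of cells bearing a perinucleolar compartment, from automated 20x imaging of fixed, Hoechst-stained PC3M PTB-GFP cells. Cells were seeded 4 h, then exposed 16 h to compound (23 nl of library stock) in duplicate plates.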
# CBFb RUNX1 block: qHTS Assay for Compounds Blocking the Interaction Between CBF-beta and RUNX1 for the Treatment of Acute Myeloid Leukemia. AlphaScreen CBFb-His/RUNX1-biotin binding, biochemical. Potency, µM (highest dose often 59.8 µM), inactives show at the top dose activity, negative = inhibition, actives largely listed as inhibitors. 230,000 tested, under 10 active. AID 1477, 2009; note: % of control where 0% means no effect
#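 Proteins preincubated together for 20 min at RT before compound addition; 15 min later, nickel and streptavidin beads were added and left 90 min prior to AlphaScreen measurement.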
# HTT cytoprotect: qHTS Multiplex Assay to Identify Dual Action Probes in a Cell Model of Huntington: Cytoprotection (ATP) | PC12 HTT-Q103 induced, cytoprotection, ATP luminescence, 40 h | hit rate 0.14% among 230,000 | Potency, µM (titrated, usually from 56.4 µM), for the others: cytoprotection (ATP increase), actives largely listed as activators; note: potency is the fitted concentration of half-maximal effect; % of control where 0% means no effect; nearly all actives have a fitted effect of over 45% in size
#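 PC12 cells stably carrying ecdysone-inducible Htt exon 1 (Q103)–GFP were induced with 100 nM tebufenozide (final) alongside library compounds in a dose series. Cytoprotection was scored as retained ATP by ATPlite luminescence.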
# ALDH1A1 inh: qHTS Assay for Inhibitors of Aldehyde Dehydrogenase 1 (ALDH1A1); Potency, µM (doses to about 75.3 µM), inactives show top-dose activity, negative = inhibition, usual class: inhibitors; Purified ALDH1A1, NADH fluorescence, propionaldehyde substrate; AID 1030, 2008; hit rate 7.3% among 220,000; active = well fitted inhibition curve with a large enough effect, not every such curve was filed as active; inconclusive = small, poorly fitted or top-dose-only effect, or another doubt; inactive = no such curve, though single readings can be large or run the other way;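 note: potency is the fitted concentration of half-maximal effect; plate controls were no enzyme wells and a reference inhibitor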
# Target sequence (P00352 whole entry, looked up): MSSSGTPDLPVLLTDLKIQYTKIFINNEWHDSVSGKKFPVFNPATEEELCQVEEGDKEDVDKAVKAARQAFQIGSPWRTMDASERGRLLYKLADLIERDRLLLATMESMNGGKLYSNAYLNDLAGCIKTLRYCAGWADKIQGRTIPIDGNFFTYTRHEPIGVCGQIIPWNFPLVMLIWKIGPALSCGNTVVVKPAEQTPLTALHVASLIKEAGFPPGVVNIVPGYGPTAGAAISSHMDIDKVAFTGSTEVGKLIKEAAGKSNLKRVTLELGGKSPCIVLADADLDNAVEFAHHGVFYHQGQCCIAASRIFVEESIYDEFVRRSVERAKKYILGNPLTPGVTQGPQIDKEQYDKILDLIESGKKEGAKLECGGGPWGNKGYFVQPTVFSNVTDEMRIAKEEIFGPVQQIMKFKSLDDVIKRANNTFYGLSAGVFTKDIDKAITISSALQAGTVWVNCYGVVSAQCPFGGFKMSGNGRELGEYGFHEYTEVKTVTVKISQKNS
# Active calls of the source: *; ? = inconclusive; · = no result shown; [ ] = another dose, or the depositor's remark. Unless noted, calls come from the whole dose curve; as a rule, active = well fitted curve in the direction sought with a large enough effect; inconclusive = small, poorly fitted or top-dose-only effect, or another doubt; inactive = no such curve, though single readings can be large; an effect the other way counts as inactive or inconclusive.
SMILES,HttQ103 aggreg,HPGD block,PNC assembly inh,CBFb RUNX1 block,HTT cytoprotect,ALDH1A1 inh
COc1cccc(-c2nc(CS(=O)CC(=O)NCc3ccc4c(c3)OCO4)c(C)o2)c1 (centres undefined),-3%,-16%,-17,-1%,-10%,?
CC(C)CN1CCN(Cc2cccn2-c2cccnc2)CC1CCO (centres undefined),6%[9.22 µM],·,·,19%,-8%[10 µM],3.5µM*
Cc1nn(Cc2ccccc2)c(C)c1NC(=O)CSc1nnc(-c2cc(Cl)ccc2O)n1C,8%,28µM*,-14,9%,-1%,?
COc1cc(N)c(Cl)cc1C(=O)N[C@H]1CCN(CCCOc2ccc(F)cc2)C[C@@H]1OC,·,-16%,·,14%[21.7 µM],-4%,14%
Cc1cccc(NC2=NCC(=O)N2Cc2ccccc2)c1,-11%,-10%,39,16%,-10%[10 µM],25µM*
Cc1nnc(SCc2ccc(C(=O)O)cc2)s1,13%,-13%,-17,1%,-11%,10%
O=C(O)C1(C(=O)O)CCN(S(=O)(=O)c2ccccc2)CC1,·,-8%,·,·,0%[10 µM],-8%[13.5 µM]
CCOc1cc(C2CC(=O)NC(SCC)=C2C#N)ccc1O (centres undefined),-19%,-2%,32,4%,-2%,-7%
CCOC(=O)CCN1C(=O)[C@H]2[C@H]3[C@H](O)[C@H](O)C/C(=N/NC(=O)OCC)[C@@H]3CC[C@@H]2C1=O,·,·,·,16%[13.1 µM],-41%[10 µM],2%[13.5 µM]
NC(=S)N=Nc1c(O)n(Cc2ccc(Br)cc2)c2ccccc12,25%,-5%,-16,-3%,-28%[10 µM],3.5µM*
COc1cc(C(=O)N2CCN=C2c2ccccc2)cc(OC)c1OC,26%,-12%,-100*,-14%,1%,-1%
CC(C)(C)NC(=O)c1ccc2c(c1)N(CC(=O)N1CCN(c3ccccc3F)CC1)C(=O)C(C)(C)O2,8%,-6%,24,3%,-22%[10 µM],14µM*
CCC(C)(C)NC(=O)c1ccc(Sc2nncn2C)c([N+](=O)[O-])c1,9%,-9%,?,1%,-3%[10 µM],9%
O=C(N/C(=C/c1cn(-c2ccccc2)nc1-c1ccccc1)C(=O)N1CCOCC1)c1ccc(Cl)cc1Cl,-1%,-12%,43,-5%,-2%[10 µM],16µM*
COc1ccc(C(=O)/C=C/c2ccc(OC)c(Cn3nnc4ccccc43)c2)cc1,19%,?,?,0%,5%[1.9 µM],11µM*
CC(C)[C@H](NC(=O)NC1CCCC1)C(=O)O,-14%,-2%,21,9%,-5%,18%
CC1(C)CC(NCCN2CCN(C3=CC(=C(C#N)C#N)CC(C)(C)C3)CC2)=CC(=C(C#N)C#N)C1,-11%,·,·,-6%,-46%,8%
O=C(Nc1cccc(S(=O)(=O)N2CCCC2)c1)c1ccc2c(=O)n3c(nc2c1)CCCCC3,?,-6%,?,17%,10%[10 µM],3.5µM*
CCN=c1scc(-c2ccco2)n1/N=C/c1ccc(OC)c(O)c1,-13%,-11%,-11,?,-31%,?
Cc1ccc(CN2CCN(CCCn3cccn3)CC2CCO)cc1 (centres undefined),?,·,·,5%,?,2%
CC(C)CNC(=O)CC(=O)NN=C1CCCC1,8%,-6%,-113*,-3%,·,-2%
COc1cccc(/C=N/Nc2cc(-n3nc(C)cc3-c3ccccc3)ncn2)c1O,?,-11%,-100*,10%,-89%[10 µM],18%
Cc1cc(C=O)c(C)n1-c1ccc(N2CCOCC2)c([N+](=O)[O-])c1,-13%,·,·,-10%,-18%,2.5µM*
C#Cc1ccc([C@@H]2C=C(C(=O)OCC=C)O[C@H](OCc3ccc(CO)cc3)C2)cc1,5%[9.22 µM],·,·,-12%,18%[10 µM],13µM*
CC(C)(C)c1ccc(-c2cn(-c3ccc(Br)cc3)c3[n+]2CCCS3)cc1,1.3µM*,·,·,0%,-39%[10 µM],?
O=[N+]([O-])c1ccc(CCO)cc1,·,-5%,·,6%[21.7 µM],-4%,-5%
